Experimental data published in PubChem BioAssay (NCATS).
“And” between values parts separate entries of the source, which are not always exact repeats. Equal values may be shown once. Results filed as inconclusive are left out. Entries that show only a call come without a potency. The source made the active and inactive calls. Unless noted, calls come from the whole dose curve; as a rule, active = well fitted curve in the direction sought with a large enough effect; inconclusive = small, poorly fitted or top-dose-only effect, or another doubt; inactive = no such curve, though single readings can be large; an effect the other way counts as inactive or inconclusive.

What was measured:
[1] = molecular target: Tyrosine-protein kinase Yes (Homo sapiens) (UniProt P07947); assay: qHTS for small molecule inhibitors of Yes1 kinase: Primary Screen (AID 686947); note: nearly all actives have a fitted effect of over 60% in size
Summary of the method: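 In this qHTS format, inhibition is expressed relative to DMSO controls with enzyme (maximum) and without enzyme (minimum). The 60 min room-temperature reaction uses 0.1 mM ATP, with ADP detected by luminescence.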

[2] = qHTS for small molecule inhibitors of Yes1 kinase: Counter Assay (AID 686950);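 note: no kinase present so only ADP-Glo detection of a fixed ADP amount is tested; luminescence from ADP-Glo reporting ADP in a fixed ATP and ADP mixture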
Summary of the method: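 Measuring interference with ADP-Glo, the assay ran 60 min at room temperature on an ATP/ADP mix lacking enzyme. Values were normalized to ATP-plus-ADP (maximum) and ATP-only (minimum) DMSO controls.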

[3] = qHTS Assay for Identifying Gametocytocidal Compounds (AID 743244);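 note: actives lower the fluorescent signal which means gametocytes are killed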; details: P. falciparum 3D7 stage III-V gametocytes, alamarBlue, 72 h; max response: stronger effect = lower value
Summary of the method: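 3D7 gametocytes, stages III–V, 20,000/well; cpd 72 h, 37 °C/5% CO2; + alamarBlue 24 h; fluor. Ex 525/Em 598.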

[4] = qHTS profiling for inhibitors of Plasmodium falciparum (3D7) proliferation (AID 743322);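 note: infected erythrocytes exposed to compound for 72 h before lysis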; details: P. falciparum 3D7 proliferation; at 28.7 µM (top of the series)
Summary of the method: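 Parasite DNA was quantified by SYBR Green I fluorescence (ex 485, em 535 nm) after overnight lysis in saponin/Triton buffer at room temperature. Cultures at 0.3% parasitemia and 2.5% hematocrit were first exposed to compound for 72 h at 37 C; signals were normalised to artemisinin (0.29 uM) and vehicle wells.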

[5] = qHTS profiling for inhibitors of Plasmodium falciparum (DD2) proliferation (AID 743323; call rule not given here); details: lower = more inhibition; at 28.7 µM (top of the series)
Summary of the method: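 Parasite proliferation measured via DNA-dye fluorescence, as uninfected erythrocytes lack DNA. Cultures at 0.3% parasitemia and 2.5% hematocrit incubated 72 h with compound; signal scaled between vehicle and 0.29 uM artemisinin wells.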

[6] = qHTS profiling for inhibitors of Plasmodium falciparum (HB3) proliferation (AID 743324); details: Plasmodium falciparum HB3 blood-stage proliferation; at 28.7 µM (top of the series)
Summary of the method: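 SYBR Green fluorescence (485 ex/535 em) of lysed cultures, incubated overnight at room temperature in the dark, quantifies parasite DNA. Infected erythrocytes at 0.3% parasitemia and 2.5% hematocrit were exposed 72 h; values normalized to DMSO and 0.29 uM artemisinin controls.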

[7] = qHTS assay for environmental chemicals that activate the Aryl hydrocarbon Receptor (AhR) signaling pathway (AID 651777); details: 1A2-DRE human hepatoma cells, luciferase, 24 h; activation: stronger effect = higher value; note: nearly all actives have a fitted effect of over 15% in size
Summary of the method: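 Human hepatoma 1A2-DRE cells stably carrying a DRE/CYP1A2 promoter–luciferase reporter, 1,200 cells/well, exposed to compound 24 hr at 37 C. Luciferase read by One-Glo luminescence after 30 min at room temperature; increased signal marks AhR activation.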

[8] = molecular target: Peroxisome proliferator-activated receptor alpha (Homo sapiens) (UniProt Q07869); assay: qHTS assay for small molecule agonists of the peroxisome proliferator-activated receptor alpha (PPARalpha) signaling pathway (AID 651778); details: PathHunter PPARalpha complementation, chemiluminescence, 6 h; stronger effect = higher value
Summary of the method: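 Cells plated at 2,000/well and held overnight at 37 C, 5% CO2, then compound added by pin tool for 6 hr; after PathHunter detection reagent and 60 min at room temperature, chemiluminescence from enzyme complementation was read.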

[9] = molecular target: Arylsulfatase A (Homo sapiens) (UniProt P15289); assay: qHTS screen for enhancers of Arylsulfatase A (ASA1): LOPAC Validation Assay (AID 720538); details: outcome: dose series up to 57.5 µM
Summary of the method: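 Enhancer assay in patient-derived MLD fibroblasts carrying ASA-I179S: 48 h compound exposure at 37 C, then 14 h room-temperature pNCS turnover (0.5 mM final) in lysis buffer. Read by fluorescence at 525/598 nm after NaOH stop.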

[10] = qHTS for compounds that reverse cellular toxicity of Amyloid beta (A-beta) peptide in yeast: LOPAC Validation Assay (AID 720559)
Summary of the method: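 Rescue of A-beta toxicity was scored as yeast growth by 600 nm absorbance after 48 hr at 30 C with compound. Normalization used DMSO (negative) and equimolar ferric chloride plus clioquinol (positive).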

[11] = qHTS for Activators of Parkin Expression: LOPAC Validation Assay (NLuc Reporter) (AID 720572)
Summary of the method: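 Cells harboring the Parkin-promoter coincidence reporter were treated for 24 h at seven concentrations. NLuc output was measured sequentially after the FLuc channel and scaled between DMSO and positive control values.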

[12] = qHTS for Activators of Parkin Expression: LOPAC Validation Assay (FLuc Reporter) (AID 720573)
Summary of the method: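 FLuc signal from Parkin-promoter coincidence reporter neuronal cells, normalized to DMSO and positive control (100%). Cells (1,500/well) pre-incubated 24 h, then exposed to LOPAC compounds in 7-point dose response for 24 h at 37 C, 5% CO2.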

[13] = qHTS assay for small molecule agonists of the antioxidant response element (ARE) signaling pathway measured by Nrf2-dependant transcriptional activity (AID 720636; active = well fitted curve in the direction sought with a large enough effect in the repeat runs; an effect the other way counts as inactive or inconclusive)
Summary of the method: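 ARE-luc HepG2 cells carrying an Nrf2-responsive luciferase reporter, in medium with 1% dialyzed FBS, exposed to compound for 16 hr at 37 C, 5% CO2. Luminescence read 30 min after ONE-Glo addition.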

[14] = qHTS assay for small molecule antagonists of the retinoid-related orphan receptor gamma (ROR-gamma) signaling pathway - cell viability counter screen (AID 720652; active = well fitted curve in the direction sought with a large enough effect in the repeat runs; an effect the other way counts as inactive or inconclusive;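 note: CHO reporter cells with doxycycline-induced ROR-gamma expression; compound exposure lasted 16 hr before ATP read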)
Summary of the method: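 ATP-based viability readout in the ROR-gamma reporter CHO cells after 16 hr compound exposure under doxycycline induction.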

[15] = qHTS assay for small molecule agonists of the antioxidant response element (ARE) signaling pathway measured by Nrf2-dependant transcriptional activity - cell viability counter screen (AID 720653; active = well fitted curve in the direction sought with a large enough effect in the repeat runs; an effect the other way counts as inactive or inconclusive); details: ARE-bla HepG2 viability, CellTiter-Glo ATP luminescence, 16 h; max response: stronger effect = lower value
Summary of the method: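 ARE-bla HepG2 cells (2,000/well) rested 5 hrs at 37C/5% CO2, then exposed to compounds in DMSO for 16 hrs. Viability was read in the same wells as intracellular ATP by luminescence, 30 min at room temperature after reagent addition.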

[16] = molecular target: T1, Hexokinase-4 (Homo sapiens) + Glucokinase regulatory protein (Homo sapiens) (UniProt P35557+Q14397); assay: qHTS assay for inhibitors of recombinant human GCK-GKRP interaction: ADP-Glo assay (AID 743206)
Summary of the method: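 Pin-transferred compounds meet a 15 nM GST-GCK/15 nM FLAG-GKRP/2 uM S6P mix (dispense concentrations). ATP is then added to 0.4 mM final with 5 mM glucose, and the reaction runs 60 min at room temperature. ADP is quantified luminescently.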

[17] = molecular target: T1, Hexokinase-4 (Homo sapiens) + Glucokinase regulatory protein (Homo sapiens); assay: qHTS assay for inhibitors of recombinant human GCK-GKRP interaction: HTRF assay (AID 743207)
Summary of the method: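 After 60 min equilibration at room temperature with anti-FLAG XL665 and anti-GST antibodies, FRET ratio (665/615 nm, excitation 320 nm) was read. Proteins: GST-GCK and FLAG-GKRP, each 5 nM, plus 2 uM S6P, pH 7.1 buffer; GCK-free wells define minimum signal.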

[18] = qHTS assay for cell viability of HEK293 cells (AID 743288); details: ATP luminescence (CellTiter-Glo), 18 h; max response: stronger effect = lower value; note: nearly all actives have a fitted effect of over 50% in size
Summary of the method: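 Readout is luciferase-coupled ATP content (CellTiter-Glo luminescence, 30 min room temperature) as a measure of metabolically competent cells. Parental HEK293 cells were plated 5 h or more before compound addition, then treated 18 h at 37 C.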

[19] = qHTS assay for cell viability of the p53RE-bla HCT-116 cell line (AID 743292); note: nearly all actives have a fitted effect of over 55% in size; note: potency is the fitted concentration of half-maximal effect
Summary of the method: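 CellSensor p53RE-bla HCT-116 cells (4,000/well) pre-incubated 5 h at 37 C, then exposed to compounds in DMSO for 16 h at 37 C. Viability read as ATP content by CellTiter-Glo luminescence after 30 min at room temperature.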

[20] = molecular target: Nuclear receptor ROR-gamma (Homo sapiens) (UniProt P51449); assay: qHTS assay for small molecule antagonists of the retinoid-related orphan receptor gamma (ROR-gamma) signaling pathway (AID 651802); note: nearly all actives have a fitted effect of over 60% in size; note: potency is the fitted concentration of half-maximal effect
Summary of the method: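 Doxycycline-induced reporter activity in engineered CHO cells (TET-inducible ROR, RORE-LUC) was measured by luminescence after 16hr compound exposure at 37C.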

T1 sequence (P35557 whole entry, looked up): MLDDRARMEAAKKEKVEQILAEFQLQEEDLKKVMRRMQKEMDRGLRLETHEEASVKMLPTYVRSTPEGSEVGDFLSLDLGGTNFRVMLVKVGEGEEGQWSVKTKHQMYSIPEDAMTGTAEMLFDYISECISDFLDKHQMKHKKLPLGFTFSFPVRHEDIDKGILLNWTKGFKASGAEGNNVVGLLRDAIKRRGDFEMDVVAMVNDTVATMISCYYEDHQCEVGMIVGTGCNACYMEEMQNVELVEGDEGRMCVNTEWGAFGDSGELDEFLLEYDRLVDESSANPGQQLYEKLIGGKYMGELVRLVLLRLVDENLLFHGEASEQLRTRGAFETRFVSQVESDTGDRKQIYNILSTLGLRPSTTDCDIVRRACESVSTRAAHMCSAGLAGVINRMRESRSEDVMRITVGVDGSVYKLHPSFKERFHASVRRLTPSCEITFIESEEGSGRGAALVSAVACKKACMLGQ
T1 sequence (Q14397 whole entry, looked up): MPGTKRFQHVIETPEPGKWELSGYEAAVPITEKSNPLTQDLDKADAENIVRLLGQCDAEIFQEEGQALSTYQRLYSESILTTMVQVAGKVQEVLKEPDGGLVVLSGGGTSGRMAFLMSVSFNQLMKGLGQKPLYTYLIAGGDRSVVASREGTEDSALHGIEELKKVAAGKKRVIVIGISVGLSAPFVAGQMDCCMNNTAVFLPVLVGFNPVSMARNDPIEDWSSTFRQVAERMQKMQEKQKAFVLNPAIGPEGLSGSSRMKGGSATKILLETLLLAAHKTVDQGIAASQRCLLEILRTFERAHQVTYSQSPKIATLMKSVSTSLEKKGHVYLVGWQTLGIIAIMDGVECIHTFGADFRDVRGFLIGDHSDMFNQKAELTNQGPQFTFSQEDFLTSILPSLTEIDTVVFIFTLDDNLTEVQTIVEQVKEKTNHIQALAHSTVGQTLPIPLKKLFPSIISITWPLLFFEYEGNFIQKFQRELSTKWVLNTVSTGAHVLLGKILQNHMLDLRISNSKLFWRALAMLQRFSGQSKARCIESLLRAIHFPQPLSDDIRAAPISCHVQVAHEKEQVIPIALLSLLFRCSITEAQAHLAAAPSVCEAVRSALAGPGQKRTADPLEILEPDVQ
Sequence of Peroxisome proliferator-activated receptor alpha (Homo sapiens) (Q07869 whole entry, looked up): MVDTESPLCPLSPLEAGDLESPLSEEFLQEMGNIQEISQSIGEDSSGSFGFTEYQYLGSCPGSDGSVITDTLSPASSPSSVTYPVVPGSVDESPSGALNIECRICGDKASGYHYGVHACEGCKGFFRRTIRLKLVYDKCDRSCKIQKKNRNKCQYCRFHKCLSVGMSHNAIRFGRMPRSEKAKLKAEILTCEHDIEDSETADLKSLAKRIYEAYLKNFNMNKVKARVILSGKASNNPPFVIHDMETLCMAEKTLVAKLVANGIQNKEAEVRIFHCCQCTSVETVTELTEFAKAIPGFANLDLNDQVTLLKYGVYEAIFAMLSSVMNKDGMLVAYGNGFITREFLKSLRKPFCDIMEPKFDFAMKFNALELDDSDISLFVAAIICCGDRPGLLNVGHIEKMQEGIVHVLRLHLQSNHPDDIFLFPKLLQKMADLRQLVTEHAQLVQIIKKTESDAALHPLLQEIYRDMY
Sequence of Arylsulfatase A (Homo sapiens) (P15289 whole entry, looked up): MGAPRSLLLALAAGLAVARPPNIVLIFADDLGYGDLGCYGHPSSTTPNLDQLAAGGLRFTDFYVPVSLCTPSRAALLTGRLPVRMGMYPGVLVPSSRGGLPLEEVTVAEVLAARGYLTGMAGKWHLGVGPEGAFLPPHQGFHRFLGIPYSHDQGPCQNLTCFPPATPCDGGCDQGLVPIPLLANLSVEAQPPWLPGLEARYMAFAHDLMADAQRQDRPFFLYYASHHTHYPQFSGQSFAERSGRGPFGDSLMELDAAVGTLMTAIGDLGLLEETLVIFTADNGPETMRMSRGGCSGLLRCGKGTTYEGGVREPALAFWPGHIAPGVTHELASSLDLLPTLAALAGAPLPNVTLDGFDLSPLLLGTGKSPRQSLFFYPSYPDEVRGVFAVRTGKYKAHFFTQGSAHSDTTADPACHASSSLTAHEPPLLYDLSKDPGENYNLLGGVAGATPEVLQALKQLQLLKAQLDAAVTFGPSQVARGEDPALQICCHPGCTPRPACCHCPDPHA
Sequence of Tyrosine-protein kinase Yes (Homo sapiens) (P07947 whole entry, looked up): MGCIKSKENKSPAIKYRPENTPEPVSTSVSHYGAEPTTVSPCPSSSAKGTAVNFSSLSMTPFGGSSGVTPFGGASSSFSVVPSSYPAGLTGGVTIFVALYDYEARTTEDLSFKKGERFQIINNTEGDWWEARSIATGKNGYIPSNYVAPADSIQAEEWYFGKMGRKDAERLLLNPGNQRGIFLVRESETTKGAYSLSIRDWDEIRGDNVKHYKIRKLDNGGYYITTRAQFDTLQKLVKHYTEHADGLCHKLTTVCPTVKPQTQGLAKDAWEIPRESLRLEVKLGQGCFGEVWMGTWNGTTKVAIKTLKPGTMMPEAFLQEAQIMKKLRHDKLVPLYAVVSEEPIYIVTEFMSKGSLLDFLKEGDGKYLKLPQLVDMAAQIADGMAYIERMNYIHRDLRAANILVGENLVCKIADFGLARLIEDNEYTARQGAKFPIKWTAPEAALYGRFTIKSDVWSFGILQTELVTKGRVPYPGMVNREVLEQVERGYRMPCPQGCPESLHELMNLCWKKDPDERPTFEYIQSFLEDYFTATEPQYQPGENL
Sequence of Nuclear receptor ROR-gamma (Homo sapiens) (P51449 whole entry, looked up): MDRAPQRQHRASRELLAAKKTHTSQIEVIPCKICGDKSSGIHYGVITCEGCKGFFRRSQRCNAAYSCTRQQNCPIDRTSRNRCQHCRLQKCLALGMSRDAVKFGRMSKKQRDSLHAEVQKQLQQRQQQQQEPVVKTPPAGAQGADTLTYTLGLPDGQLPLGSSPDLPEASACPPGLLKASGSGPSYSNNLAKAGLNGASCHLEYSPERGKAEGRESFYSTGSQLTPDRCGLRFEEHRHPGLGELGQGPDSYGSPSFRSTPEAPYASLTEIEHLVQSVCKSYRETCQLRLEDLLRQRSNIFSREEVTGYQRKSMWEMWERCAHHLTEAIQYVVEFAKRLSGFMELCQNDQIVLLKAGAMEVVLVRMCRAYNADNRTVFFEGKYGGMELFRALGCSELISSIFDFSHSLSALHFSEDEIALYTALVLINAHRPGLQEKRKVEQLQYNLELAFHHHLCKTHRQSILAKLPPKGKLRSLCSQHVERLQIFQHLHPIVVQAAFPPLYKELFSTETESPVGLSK

SMILES: O=C(O)CCC1CCC(c2cc(F)ccc2F)(S(=O)(=O)c2ccc(Cl)cc2)CC1 (stereo not drawn)
- Potency [1]: inactive
- outcome [2]: inactive
- max response [3]: -21% (inactive)
- remaining parasite growth % (stronger effect = lower value) [4]: 23.3%
- activity, percent of control [5]: 74.5%
- remaining proliferation (% of control), lower = more inhibition [6]: 56.3%

SMILES: COc1ccc(C2CC(c3ccccc3)=NN2c2ccc(S(N)(=O)=O)cc2)cc1 (stereo not drawn)
- Potency [1]: inactive
- outcome [2]: inactive
- max response [3]: -8.6% (inactive)
- remaining parasite growth % (stronger effect = lower value) [4]: 23.3%
- activity, percent of control [5]: 40.1%
- remaining proliferation (% of control), lower = more inhibition [6]: 19.1%

SMILES: CN(C)CCC(c1ccccc1)c1ccccn1 (stereo not drawn)
- activation [7]: -0.0214% (inactive)
- max response [8]: -0.672% (inactive)
- outcome [9]: inactive
- outcome [10]: inactive
- Potency [11]: inactive
- Potency [12]: inactive
- Potency [13]: inactive
- Potency [14]: inactive
- max response [15]: -6.47% (inactive)
- outcome [16]: inactive
- outcome [17]: inactive
- max response [3]: 15.2% (inactive)
- max response [18]: 2.94% (inactive)
- Potency [19]: inactive

SMILES: O=C(CCCCCCC(=O)Nc1ccccc1)NO
- Potency [1]: inactive

SMILES: O=C(O)c1cc(O)c2c(c1)C(=O)c1cccc(O)c1C2=O
- activation [7]: 1.52% (inactive)
- max response [8]: -6.2% (inactive)
- Potency [20]: 37.6 µM (active)
- Potency [13]: inactive
- Potency [14]: inactive
- max response [18]: -22.9% (inactive)
- Potency [19]: 35.5 µM (active)

SMILES: O=c1c(-c2ccc(O)cc2)coc2cc(O)ccc12
- max response [8]: 0.0671% (inactive) and -0.373% (inactive)
- Potency [20]: inactive
- outcome [9]: inactive
- max response [15]: -5.4% (inactive) and -12% (inactive)
- outcome [16]: inactive
- outcome [17]: inactive
- max response [3]: 16.7% (inactive)
- max response [18]: -7.57% (inactive) and -12.8% (inactive)
- Potency [19]: inactive

SMILES: CC(=O)c1ccc(S(=O)(=O)NC(=O)NC2CCCCC2)cc1
- activation [7]: -0.49% (inactive) and 0.0331% (inactive)
- max response [8]: 9.98% (inactive) and -1.51% (inactive)
- Potency [20]: inactive
- outcome [9]: inactive
- outcome [10]: inactive
- Potency [11]: inactive
- Potency [12]: inactive
- Potency [13]: inactive
- Potency [14]: inactive
- max response [15]: 2.45% (inactive) and -5.62% (inactive)
- outcome [16]: inactive
- outcome [17]: inactive
- max response [3]: -4.23% (inactive) and -12.4% (inactive)
- max response [18]: 4.87% (inactive) and -10.8% (inactive)
- Potency [19]: inactive
